Results published in PubChem BioAssay AID602332 (National Center for Advancing Translational Sciences (NCATS), 2012).
Several values for one entry are separate records, joined by “and”; a condition that tells them apart may be missing. Equal values may be shown once. The whole screen tested about 420,000 compounds, of which about 75 (0.02%) were called active. The entries come from a sample that favours actives as a whole. Unmarked numbers belong to inactive results. Calls come from the whole dose curve; as a rule, active = well fitted activation curve with a large enough effect; inconclusive = small, poorly fitted or top-dose-only effect; inactive = no such curve, though single readings can be large or run the other way.

test: qHTS for Inducers of the Endoplasmic Reticulum Stress Response (ERSR) in Human Glioma: qHTS; conditions: U87-MG GRP78 promoter luciferase reporter, 16 h; activation: hits give high values; note: nearly all actives have a fitted effect of over 35% in size; for activation: % of control where 0% means no effect
Description: Primary protein unfolding takes place for many diseases, including diabetes and hypoxia, , and triggers a reaction in the cells called ER stress response (ERSR). ). ERSR is designed as a repair mechanism, but ultimately leads to cell death via apoptosis if conditions triggering protein unfolding persist (1). The molecular clue to ERSR activation is the enhancement of the expression of key molecular chaperones, including the glucose regulated protein (GRP) 78. GRP78 is the main sensor for protein folding and the main actuator of the ERSR.
In a collaboration between the Southern Research Institute and the NIH Chemical Genomics Center, a cell based screen was developed that reliably uses GRP78 as a sensor to identify small molecules as inducers of ERSR. In resting conditions, GRP78 binds proteins and acts as a natural repressor. Once unfolded proteins are present in the ER, GRP78 releases some of the repressors and binds to the unfolded proteins. The release of the repressors executes the ERSR program. Using a human glioma cell line in a miniaturized, luminescent format, a high-throughput screen was developed to identify actuators of the ERSR.
(1) Soboloff, J. and S. A. Berger (2002). "Sustained ER Ca2+ depletion suppresses protein synthesis and induces activation-enhanced cell death in mast cells." J Biol Chem 277(16): 13812-20.
NIH Chemical Genomics Center [NCGC]
NIH Molecular Libraries Probe Centers Network [MLPCN]
Assay Submitter (PI): Maurizio Grimaldi, Southern Research Institute
Stable transfected human glioma cell line, U87-MG, are dispensed at density 1000 cells/well into Greiner white solid bottom 1536-well assay plates. Compounds are transferred via Kalypsys pin tool equipped with 1536-pin array (10nl slotted pins, V&P Scientific, San Diego, CA). The assay plates will be incubated for 16 hours and developed by adding appropriate quantities of the Promega Bright Glo reagent. The plates will be incubated at room temperature for 10 minutes prior to being transferred into a ViewLux high-throughput CCD imager (PerkinElmer), wherein end-point measurements of luminescence are acquired.
Potency is the fitted concentration of half-maximal effect.

SMILES	activation	Potency
COc1cc(C)c(CN2CCc3nnc(C(C)NC(=O)c4cccnc4)n3CC2)cc1C (stereo not drawn)	-0.402%	
CCCS(=O)(=O)NCc1c(C)ncc2c1CCN(C(=O)c1ccc(F)c(F)c1)C2	-4.76%	
CN(Cc1cccc2ncccc12)C(=O)c1cnn(-c2nccc(-c3ccccc3F)n2)c1C1CC1	-10.9%	
O=C(NCC1(N2CCCCC2)CCCCC1)c1ccc(NS(=O)(=O)c2ccc(F)cc2)cc1	-3.09%	
N#Cc1cccc(-c2ccc3ncnc(NCc4cccs4)c3c2)c1	-10.9%	
O=c1c(CN2CCOc3ccc(CN4CCC(Oc5cccnc5)CC4)cc3C2)coc2ccccc12	-1.61%	
O=C(c1ccncc1)N1CCC2(CCCN(C(c3ccccc3)c3ccccc3)C2)CC1		35.5 µM (active)
COc1ccccc1-c1ccnc(-n2ncc(C(=O)NCCc3ccncc3)c2C)n1	-0.593%	
CCC1(C2CCN(Cc3cccnc3)CC2)NC(=O)N(CC2COc3ccccc3O2)C1=O (stereo not drawn)	-3.69%	
CN1[C@H]2CC(OC(=O)[C@@H](CO)c3ccccc3)C[C@H]1[C@H]1O[C@H]12 (stereo partly drawn)	-4%	
CC(=O)c1ccc(F)c(-c2cc(C)cc3c2OC(CNC(=O)Cc2c[nH]c4ccccc24)C3)c1 (stereo not drawn)	0.07%	
CO[C@H]1[C@H](NC(=O)C(C)C)c2ccccc2C12CCN(Cc1cnc(N(C)C)s1)CC2	-3.14%	
Cn1nccc1C(=O)NCC1CCC2(CCN(Cc3c(O)ccc4ccccc34)CC2)O1 (stereo not drawn)	-1.48%	
CO[C@H]1C[C@@H](O[C@@H]2[C@@H](C)O[C@@H](O[C@@H]3/C(C)=C/CC4C[C@@H](C[C@]5(C=C[C@@H](C)[C@H](C6CCCCC6)O5)O4)OC(=O)[C@@H]4C=C(C)[C@@H](O)[C@H]5OC/C(=C\C=C\[C@@H]3C)[C@]54O)C[C@H]2OC)O[C@@H](C)[C@@H]1O	-9.58%	
O=C1C[C@H]2C=CCc3cccc(c32)CN1Cc1ccccc1	-0.186%	
CC(=O)OCC1OC(C#CCCCc2ccccc2)C=CC1OC(C)=O (stereo not drawn)	-2.84% and 1.87%	
N#Cc1ccccc1-c1ccc2ncnc(NCc3cccnc3)c2c1	-2.79%	
Cc1c(O)cc2c(c1C)O[C@](C)(CCC[C@H](C)CCC[C@H](C)CCCC(C)C)CC2	-2.5%	
COc1cc(C[C@H]2NCCc3cc(O)c(O)cc32)cc(OC)c1OC	-2.86%	
COc1cc(=O)n2c(c1C(=O)N(C)Cc1nonc1C)CCN(C(=O)c1ccc(C)cc1C)CC2	-4.93%	
CCOC(=O)Cc1cccc(-c2cc(CCCCCCc3ccc(O[C@H]4O[C@H](COC(C)=O)[C@@H](OC(C)=O)[C@H](OC(C)=O)[C@@H]4OC(C)=O)c(-c4cccc(CC(=O)OCC)c4)c3)ccc2O[C@H]2O[C@H](COC(C)=O)[C@@H](OC(C)=O)[C@H](OC(C)=O)[C@@H]2OC(C)=O)c1	-3.38%	
CC1O[C@@H](Oc2c(-c3ccc(O)c(O)c3)oc3cc(O)cc(O)c3c2=O)C(O)C(O)C1O (stereo partly drawn)	-2.63%	
CN(C)c1ccc(/C=C/c2sc3ccccc3[n+]2C)cc1	-8.55%	
O=C(C(=O)N1CCOc2ccc(CN3CCN(Cc4ccccn4)CC3)cc2C1)c1ccccc1	-4.17%	

SMILES	activation	Potency
COc1c(O)c2c(=O)cc(OC)c3c4c(OC)cc(=O)c5c(O)c(OC)c6c(c(c1C[C@@](C)(O)[C@H]6C(C)=O)c23)c54	-6.89%	
COC(=O)NC(c1ccccc1)[C@]1(C(C)=O)CCCC1=O (stereo partly drawn)	-3.63%	
CC(CCC(=O)O)C1CCC2C3C(O)C[C@@H]4CC(O)CC[C@@]4(C)C3CC[C@@]12C (stereo partly drawn)	-5.26% and -4.28%	
Cc1[nH]c2c(C(=O)NCC3Cc4cccc(-c5cccnc5)c4O3)cccc2c1C (stereo not drawn)	-3.83%	
Cc1cc(-c2ccnc(-n3ncc(C(=O)NCCc4ccncc4)c3C)n2)c(C)s1	-1.46%	
N[C@@H](C(=O)O)c1ccc(P(=O)(O)O)cc1	-4.34%	
c1ccc2c(Nc3ccncc3)nc(-c3ccc4c(c3)OCO4)nc2c1	-6.62%	
O=C(CCN1Cc2ccccc2OC(c2ccccc2)C1)N[C@@H]1CS(=O)(=O)C[C@H]1O (stereo partly drawn)	-4.81%	
O=C1[C@H]2[C@H]3[C@H](O)[C@H](O)C/C(=N/OCc4ccccc4)[C@H]3CC[C@@H]2C(=O)N1Cc1ccccc1	-3.44%	
CCOC(=O)[C@]1(C(/C=C/c2ccco2)NC(=O)OC)CCCC1=O (stereo partly drawn)	-4.35%	
C#CCC(C(=O)OC)(C(=O)OC)C(C[N+](=O)[O-])c1ccccc1 (stereo not drawn)	-5.05%	
C[C@@H](c1ccccc1)N1C(=O)[C@H]2[C@H]3[C@H](O)[C@H](O)C/C(=N/OC[C@@H](O)COCc4ccco4)[C@@H]3CC[C@@H]2C1=O	-4.31%	
C[C@H]1CC[C@H](C(=O)O)N[C@@H]1c1ccc(C#Cc2ccccc2)cc1	-4.8%	
CCOC(=O)N/N=C1/C[C@@H](O)[C@@H](O)[C@@H]2[C@@H]3C(=O)N(CC)C(=O)[C@H]3CC[C@H]12	-5.32%	
Cc1cc2oc(=O)cc(-c3ccccc3)c2c(C)c1/C=C/c1ccc(F)cc1	-1.4%	
CC(=O)OCC1OC(C#Cc2ccccc2Cl)C=CC1OC(C)=O (stereo not drawn)	-1.79%	
COCC1CCCN(Cc2ccc3c(c2)CN(C(=O)c2ccnn2C)CCO3)C1 (stereo not drawn)	-2.07%	
COc1ccc(CCNc2ncnc3sc(C(=O)N4CCCC4)c(C)c23)cc1OC	-0.648%	
CC1=C(/C=C/C(C)=C/C=C/C(C)=C/C=C/C=C(C)/C=C/C=C(C)/C=C/C(=O)[C@]2(C)C[C@@H](O)CC2(C)C)C(C)(C)C[C@H](O)C1	-0.817%	
CCOC(=O)N1CCN(Cc2ccc3c(c2)CN(C(=O)c2cccc(-n4cccn4)c2)CCO3)CC1	-2.17%	
Cc1cccc(CNc2ccnc(-c3cccnc3)n2)c1	6.2%	
C=COC(=O)N1CCN(/[N+]([O-])=N/Oc2ccc([N+](=O)[O-])cc2[N+](=O)[O-])CC1	-11%	
C=C(C)C1CC=C(CO)CC1 (stereo not drawn)	-1.71%	
CO[C@H]1COC(=O)[C@@H](OCc2ccccc2)/C=C\[C@H](C)[C@@H](OC)COC(=O)[C@H](OCc2ccccc2)/C=C\[C@@H]1C	-0.0422%	
